# According to PMC4336329 (PLoS ONE, 2015):
# In all, about 310,000 compounds went through this assay and about 14,000 (4.5%) showed an effect of 50% or more. Effects have a minus sign here. This is one part of a sample in which strong results are shown more often than they occur.
# Molecular target: human ether-à-go-go-related gene (hERG) potassium channel (human, UniProt Q12809)
# Assay: primary screen, population patch clamp on CHO cells stably expressing hERG; higher = less effect of the substance
# 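Note: peak tail current of the secondary pulse compared with the same well before compound.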
# Chain of human ether-à-go-go-related gene (hERG) potassium channel (Q12809 whole entry, looked up): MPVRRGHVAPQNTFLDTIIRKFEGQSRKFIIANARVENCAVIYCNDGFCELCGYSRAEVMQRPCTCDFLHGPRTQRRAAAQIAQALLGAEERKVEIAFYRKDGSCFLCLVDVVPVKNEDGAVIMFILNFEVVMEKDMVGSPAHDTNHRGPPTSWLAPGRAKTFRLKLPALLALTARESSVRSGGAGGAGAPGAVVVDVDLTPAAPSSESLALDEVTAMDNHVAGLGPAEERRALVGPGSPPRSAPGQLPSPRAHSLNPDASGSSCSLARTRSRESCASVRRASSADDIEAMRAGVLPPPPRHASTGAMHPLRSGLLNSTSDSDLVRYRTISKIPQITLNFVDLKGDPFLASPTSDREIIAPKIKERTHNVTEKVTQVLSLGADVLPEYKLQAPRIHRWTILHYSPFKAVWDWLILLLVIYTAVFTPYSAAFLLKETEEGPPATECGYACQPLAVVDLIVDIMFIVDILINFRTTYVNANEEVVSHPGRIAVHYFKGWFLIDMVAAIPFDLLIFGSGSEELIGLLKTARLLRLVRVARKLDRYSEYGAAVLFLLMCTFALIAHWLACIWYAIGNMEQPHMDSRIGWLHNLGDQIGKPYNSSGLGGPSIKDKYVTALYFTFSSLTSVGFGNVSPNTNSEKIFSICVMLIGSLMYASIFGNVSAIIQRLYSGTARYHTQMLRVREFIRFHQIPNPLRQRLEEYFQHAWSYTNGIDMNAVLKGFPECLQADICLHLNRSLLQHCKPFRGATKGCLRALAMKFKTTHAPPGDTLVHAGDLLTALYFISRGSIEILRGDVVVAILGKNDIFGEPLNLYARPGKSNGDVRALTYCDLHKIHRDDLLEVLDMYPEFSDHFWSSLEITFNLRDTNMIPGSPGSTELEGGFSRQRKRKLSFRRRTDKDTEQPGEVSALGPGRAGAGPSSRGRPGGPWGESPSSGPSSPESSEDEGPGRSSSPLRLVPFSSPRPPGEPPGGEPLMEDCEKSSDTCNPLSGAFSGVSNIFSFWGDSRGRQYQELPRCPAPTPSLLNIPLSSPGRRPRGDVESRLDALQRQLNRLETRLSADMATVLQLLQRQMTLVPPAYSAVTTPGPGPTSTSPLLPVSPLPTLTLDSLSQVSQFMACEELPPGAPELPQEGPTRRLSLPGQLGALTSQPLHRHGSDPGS
row,SMILES,"hERG current change (%, negative = inhibition) at 10uM"
1,CSc1ccc(CN2CCC(Oc3cccc(C(=O)N4CCCC4)c3)CC2)cc1,-60.7%
2,CCOC(=O)N1CCN(C(=O)C2CCN(Cc3ccc(O)c(OCC)c3)CC2)CC1.O=C(O)C(=O)O,20.2%
3,Cc1cc(C)n(CC(=O)NNC(=O)c2cccc(C(F)(F)F)c2)n1,12.7%
4,Cc1nc(SCC(=O)N2CCN(C(=O)c3ccco3)CC2)c2c(C)c(C)sc2n1,-66.8%
5,CN(C)CCNC(C(=O)Nc1cccc(S(=O)(=O)N2CCOCC2)c1)c1ccccc1 (stereo not drawn),-70.3%
6,O=C(O)C1Cc2ccccc2N2CCCC12 (stereo not drawn),20%
7,Cc1ccc(C(=O)NCc2cccnc2)cc1S(=O)(=O)N1CCCCCC1,-65.7%
8,Cc1cc(N2CCN(S(=O)(=O)c3ccc(Br)cc3)CC2)n2ncnc2n1,-76.9%
9,Cn1cc(CN2CCC(C(O)c3cccs3)CC2)c(-c2ccccc2F)n1 (stereo not drawn),-21.5%
10,COC(=O)c1ccc(NC(=O)CSc2nc(=O)cc(N)n2-c2ccccc2)cc1,12.8%
11,CCOc1ccc(OCCCCNCCN)cc1.O=C(O)C(=O)O,5.79%
12,Cc1ccc(S(C)(=O)=O)cc1C(=O)Nc1cccc(S(=O)(=O)N2CCCCCC2)c1,-65.2%
13,CCOc1ccc(-c2nnc(SCC(=O)N3CCOCC3)o2)cc1,2.8%
14,C#Cc1ccc(CN2CCN(Cc3ccsc3)C(CCO)C2)cc1 (stereo not drawn),-34.6%
15,COc1cc(NC(=O)Cc2ccccc2)ccc1NC(=O)c1ccco1,18.5%
16,CC(=O)N1c2ccc(S(=O)(=O)NC(CC(=O)O)c3ccc(Br)cc3)cc2CC1C (stereo not drawn),22.3%
17,CCOc1ccc(C(=O)NC2CCN(C(=O)Nc3ccc(F)cc3)CC2)cc1,0.481%
18,CCC(=O)Nc1sc2c(c1C(N)=O)CCN(C(C)=O)C2,10.7%
19,Cc1c(N2C(=O)c3ccc(Br)cc3C2=O)c(=O)n(-c2ccccc2)n1C,3.45%
20,O=C(c1ccccc1OCc1ccc(Cl)cc1)N1CCN(c2ccccn2)CC1,-42.4%
21,COc1ccc(C)cc1S(=O)(=O)N(CC(=O)NCc1ccc(Cl)cc1)Cc1ccccc1,8.35%
22,CCOC(=O)C(C)Sc1nnc(CSc2nc3nc(C)cc(C)n3n2)o1 (stereo not drawn),9.3%

row,SMILES,"hERG current change (%, negative = inhibition) at 10uM"
1,CC1CCCC(NC(=O)COC(=O)CN2C(=O)C3CCCCC3C2=O)C1C (stereo not drawn),10.3%
2,O=C(NC1CCCC1)C(c1ccc(F)cc1)N(C(=O)c1csnn1)C1CCCC1 (stereo not drawn),9.14%
3,COc1ccc(CNC(=O)Cn2nnc(-c3ccc(NC(=O)C4CCCCC4)cc3)n2)cc1,14%
4,CC(C)(C)OC(=O)N1CCC(c2c(C(=O)N3CCN(C(=O)c4ccco4)CC3)cnn2-c2ccc(F)cc2)CC1,-14.8%
5,OCCC1CN(Cc2ccon2)CCN1CCc1ccccc1 (stereo not drawn),-19.2%
6,CC1CCN(C(=O)C2CCCN(S(=O)(=O)c3cccc4nsnc34)C2)CC1 (stereo not drawn),-27.8%
7,OCC1(CCOc2ccccc2)CCN(CC2=Cc3cc(Cl)ccc3OC2)CC1,-21.9%
8,CSc1ccc(CNC(=O)C2Cc3cc(S(=O)(=O)N4CCCC4)ccc3N2C(C)=O)cc1 (stereo not drawn),-38.2%
9,CN1CCc2c(sc(NC(=O)Cc3ccccc3)c2C#N)C1.Cl,-7.24%
10,Cc1ccc(Cn2c(=O)n(-c3ccccc3)c(=O)c3ccc(C(=O)NCc4ccco4)cc32)cc1,-10.1%
11,CSc1ccc(C(=O)C2CCCN(Cc3ccn[nH]3)C2)cc1 (stereo not drawn),-26.6%
12,O=C(NCCc1ccccc1Cl)C1CCN(S(=O)(=O)c2cccs2)CC1,-34.8%
13,COCCn1cnc2c1c(=O)n(CC(=O)OCC(=O)NCCCc1ccccc1)c(=O)n2Cc1ccccc1,-57.9%
14,COCCNC(=O)c1cn(C)c2ccc(S(=O)(=O)N3CCCCC3)cc2c1=O,11.1%
15,CC(=O)Nc1ccc(S(=O)(=O)NCC2CCC(C(=O)N3CC(C)CC(C)C3)CC2)cc1 (stereo not drawn),5.39%
16,OC1(c2ccc(F)cc2)CSC(=Nc2cccnc2)N1Cc1ccco1 (stereo not drawn),-14.2%
17,CC1(C)CC(=O)C2=C(C1)NC(=O)NC2c1ccccc1 (stereo not drawn),21.7%
18,CCn1cc(C(=O)NCCCN2CCN(C)CC2)c(=O)c2cc(S(=O)(=O)N3CCc4ccccc4C3)ccc21,-20.4%
19,Cc1ccccc1OCC(=O)NCC(c1ccco1)N1CCCCC1 (stereo not drawn),-31.4%
20,Cc1cc(C)n2c(SCC(=O)NC3CCCCC3C)nnc2n1 (stereo not drawn),29.5%
21,COc1cc(/C=N\NC(=O)CNC(=O)C2COc3ccccc3O2)ccc1O (stereo not drawn),-26.8%
22,Cc1cccn(Cc2c(Cl)cccc2Cl)c1=O,-9.53%

row,SMILES,"hERG current change (%, negative = inhibition) at 10uM"
1,COc1ccc(OC)c(S(=O)(=O)Nc2c(F)cccc2F)c1,16%
2,COC(=O)Oc1ccc(/C=C/C(=O)OC(C)C)cc1OC(=O)OC,1.69%
3,Cc1cc(=O)n(C)c(=O)n1CCCCCN1CCCC1.O=C(O)C(=O)O,5.16%
4,CCN1CCN(C2=C(NS(=O)(=O)c3ccc(C)cc3)C(=O)c3ccccc3C2=O)CC1,-57.1%
5,O=C(c1cc2ccccc2oc1=O)N(Cc1cccs1)Cc1cccs1,-14.4%
6,NC(=O)C1=C[C@H](C2CCCCC2)C[C@H](OCc2ccc(CO)cc2)O1,2.51%
7,O=C(Oc1c(-c2ccccc2)c(=O)n2c3c(cccc13)CC2)c1ccco1,-62%
8,CC(NC(=O)CNC(=O)c1ccccc1F)c1ccc(-n2ccnc2)cc1 (stereo not drawn),-64%
9,CCCc1nc(C)c2c(=O)[nH]c(-c3cc(S(=O)(=O)N4CCN(CC)CC4)ccc3OCC)nn12.O=C(O)CC(O)(CC(=O)O)C(=O)O,0.215%
10,O=C(c1ccc(Cl)cc1)C1CCCN(C(=O)/C=C/c2ccccn2)C1 (stereo not drawn),-51.9%
11,CC(=O)N1c2ccc(S(=O)(=O)N3CCC(C(=O)NCc4ccc(N(C)C)cc4)CC3)cc2CC1C (stereo not drawn),18.8%
12,O=C(c1ccc(-c2ccccc2)cc1)N1CCN(c2ccccn2)CC1,-36.4%
13,CCCCCCC/C=N/Nc1nnc(Cc2ccccc2)c(=O)[nH]1,33.2%
14,COc1nnc(-c2ccc(C)c(S(=O)(=O)NCCO)c2)c2ccccc12,-14.6%
15,NC(=O)c1cc(-c2csc(-c3cccnc3)n2)ccc1O,5.27%
16,COc1cc(CN2CCC(C)CC2)ccc1OCc1ccccc1.O=C(O)C(=O)O,-52.9%
17,COC(=O)C(Cc1ccccc1)NC(=O)CCc1c[nH]c2ccccc12 (stereo not drawn),-8.09%
18,COc1ccc(N2CCN(C(=O)c3ccc(Br)o3)CC2)cc1,-17%
19,CC/C(=N\O)C(C)(C)/[N+]([O-])=C/c1ccc(Br)cc1,5.28%
20,CCCCN(C(=O)c1ccc(Cl)cc1)C1CC2CCC(C1)N2C.Cl (stereo not drawn),-47.4%
21,O=C(COc1ccccc1[N+](=O)[O-])N(Cc1cccc(Br)c1)C1CCS(=O)(=O)C1 (stereo not drawn),-57.8%
22,COc1ccccc1NC(=O)c1ccc(S(=O)(=O)N2CCCC2)cc1,-20.3%

row,SMILES,"hERG current change (%, negative = inhibition) at 10uM"
1,COc1ccc(N(CC(O)CN2CCOCC2)S(=O)(=O)c2ccc(C)cc2)cc1 (stereo not drawn),-45.2%
2,Cc1c(C(=O)Nc2ccc(OCc3ccccc3)cc2)cccc1[N+](=O)[O-],-0.125%
3,O=S(=O)(Nc1nnc(-c2ccccc2)s1)c1ccc(Cl)cc1,0.769%
4,O=C(C[n+]1ccccc1)N/N=C/c1ccc(C(=O)O)cc1.[Cl-],0.121%
5,COCCCNC(=O)CCCCCNS(=O)(=O)c1ccc(Br)cc1,-21.4%
6,COC(=O)[C@]1(CC(C)C)N[C@H](c2ccc(-c3ccc(F)cc3)cc2)[C@@H]2C(=O)N(C)C(=O)[C@@H]21.O=C(O)C(F)(F)F,-15.7%
7,COc1ccc(CNC(=O)COC(=O)[C@H](Cc2c[nH]c3ccccc23)NC(=O)c2cccs2)cc1,-0.701%
8,CC(=O)Nc1ccc(C(=O)NN2C(=O)c3ccccc3C2=O)cc1,7.29%
9,CN(C)C(CNS(=O)(=O)c1ccc(Cl)cc1)c1cccnc1 (stereo not drawn),18.2%
10,N/C(=N\O)c1ccc(Oc2ccccc2Cl)c([N+](=O)[O-])c1,-9.72%
11,O=C(COc1cccc2c1CCN(Cc1ccc(Cl)cc1)C2=O)N1CCOCC1,-60.2%
12,COCCNC(=O)c1cn(C)c2ccc(S(=O)(=O)N(C)C3CCCCC3)cc2c1=O,-27.7%
13,CC(C)CCN1CCN(Cc2cccc(-n3cccn3)c2)CC1CCO (stereo not drawn),-57.6%
14,CN1CCN(C(=O)C2CCCN(c3ncnc4c3nc3n4CCCCC3)C2)CC1 (stereo not drawn),1.36%
15,O=C(CSC1CS(=O)(=O)c2cc([N+](=O)[O-])ccc21)NNC(=O)c1ccc(Cl)cc1 (stereo not drawn),-74%
16,Cc1c(NC(=O)CN2C(=O)c3cccc4cccc2c34)c(=O)n(-c2ccccc2)n1C,4.55%
17,C/C(=N\Nc1ccc(Cl)c(C(=O)O)c1)c1ccccn1,5.73%
18,COc1ccc(C(=O)N2CCC(C(=O)N3CCN(Cc4ccccc4)CC3)CC2)cc1,-9.58%
19,CCOc1ccc(OCCOC(=O)C2CCN(S(=O)(=O)c3ccc(C)c(C)c3)CC2)cc1,-22.4%
20,Cc1ccc(CNC(=O)C2CC3Cn4c(nc5cc(C)c(C)cc54)C3N2C)o1 (stereo not drawn),-36.9%
21,O=C(NCc1cccnc1)c1cccn2c(=O)c3sccc3nc12,-63.2%
